Each structure is given as a SMILES string. Compounds without any hit were thinned out: in the full panel of roughly 83,000, 20% have a hit.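 Plates (96-well) were seeded with cells, treated with compound at one concentration, and incubated for 48 hours before percent growth was determined.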 A number with no mark means an inactive call. Calls of active or inactive are those of the source.

This test concerns RPMI-8226 leukemia. The experiment in a line: NCI-60 one-dose screen, 48 h (100 = growth as untreated, 0 = no growth, -100 = all killed). The note with it: 10 µM unless noted. The procedure:
Growth inhibition of the RPMI-8226 human tumor cell line is measured as a screen for anti-cancer activity. Cells are grown in 96 well plates and exposed to the test compound for 48 hours. Compounds are tested at a single concentration, which is 10^-5 M for most compounds. The reported endpoint is percent growth (GI% or GIPRCNT), where numbers from 0 - 100% represent growth inhibition, and numbers from -100% - 0 represent cell death. For example, a value of 40 represents 60% growth inhibition. A value of 0 means no net growth occurred over the course of the experiment. A value of -40 indicates 40% of cells at the beginning of the experiment died by the end of the experiment. A value of -100 means all cells are dead at the end of the experiment.
NCI-60 Human Tumor Cell Lines Screen was performed using the standard one-dose NCI protocol, which is described in more detail at https://dtp.cancer.gov/discovery_development/nci-60/default.htm.
Compounds with GIPRCNT values below 10 were considered active. Activity score was based on GIPRCNT using the following formula: […]
Score is 0 for GIPRCNT values of 100 or above, 50 for GIPRCNT values of 0, and 100 for GIPRCNT values of -100.
Consider `N#Cc1ccc(/C=N/NC(=O)c2[nH]c3ccc(Br)cc3c2-c2ccccc2)s1`, for which the growth is -7.36% (active).

On to `COc1ccc(Cc2nn(CC(=O)N/N=C/c3ccc(Cl)cc3)c(=O)c3c(C)noc23)cc1`, for which the growth was 87.4%.

Take `COc1cc(OC)c(C2SCC(=O)N2Nc2ncnc3ccccc23)cc1OC` (stereo not given): the growth was 115%.

On to `COc1ccc(/C=N/NC(=O)c2[nH]c3ccc(Br)cc3c2-c2ccccc2)s1`, for which the growth is 7.49% (active).

Consider `Cc1cc2nc3c4cc(Cl)ccc4n(CC(=S)NCCN(C)C)c3nc2cc1C`, for which the growth is -19.6% (active).

`CCOC(=O)c1c(Nc2ccccc2)nn2c(N)c(C#N)c(-c3ccc(Cl)cc3)nc12`: the growth is 86.1%.

Take `CN(C)c1ccc(/C=c2\sc3nc4ccccc4n3c2=O)cc1`: the growth is 104%.

In the case of `CCOC(=O)c1sc(N)c(C(=O)OCC)c1C`, the growth is 42.3%.

`Cc1cccc(/C=C/c2nn3c(-c4ccco4)nnc3s2)c1`: the growth is 100%.

Regarding `COc1cc2nc(-c3ccc(Cl)cc3)cc(OCCCNCC3CCCO3)c2cc1OC` (stereo not given), the growth is 8.63% (active).

For `O=C1Nc2ccccc2Oc2ccc(S(=O)(=O)CC3CO3)cc21` (stereo not given), the growth was 44.9%.

`Cc1nc(-c2cc3ccccc3oc2=O)ccc1C(=O)/C=C/c1ccccn1`: the growth was -36.3% (active).

As for `C#Cc1nc(C2=C(C)C(OC(=O)CCC(=O)O)CC2)cs1` (stereo not given), the growth was 102%.

For the molecule `O=C(N/N=C/c1cccs1)c1[nH]c2ccc(Br)cc2c1-c1ccccc1`, the growth was 3.64% (active).

Consider `CC(C)NC(=O)c1cc(-c2ccc(NC(=O)Nc3ccc(N4CCOCC4)c(C(F)(F)F)c3)cc2)nc2cccnc12`, for which the growth is 14.3%.

With `CS(=O)(=O)Nc1ccc(-c2nn(-c3ccc(S(C)(=O)=O)cc3)cc2/C=C/C(=O)c2ccc(NC(=O)CO[N+](=O)[O-])cc2)cc1`, the growth was 111%.

In the case of `Cc1nc2cnc(N)c(C#Cc3cncc(C(=O)Nc4ccc(Cl)c(C(F)(F)F)c4)c3)c2nc1C`, the growth is -10.2% (active).

Consider `COc1cccc(-c2nn(-c3ccccc3)cc2-c2ccnc(N3CCN(C(=O)c4ccccc4)CC3)c2)c1`, for which the growth is 47.7%.

In the case of `CC(=O)Oc1ccccc1C(=O)Nc1cc(C(C)C)ccc1C`, the growth is 1.78% (active).

In the case of `CN(C)CCCOc1c2ccccc2nc2c1oc1ccc(Cl)cc12`, the growth was -20.8% (active).

Take `COc1cc(/C=C/C(=O)c2cc(OC)c(OC)c(OC)c2)ccc1OCc1ccc(F)cc1`: the growth was -16.1% (active).

For the molecule `O=C(CCN1C(=O)/C(=C/c2ccccc2F)SC1=S)N1CCOCC1`, the growth was 59.7%.

For the molecule `CN(C)CCCOc1c2ccc(Cl)cc2nc2c1oc1ccccc12`, the growth was -22.1% (active).

With `Cc1cccc2sc(/N=C(\N)C(Cl)(Cl)Cl)nc12`, the growth was 105%.

As to `Nc1cc(-c2c[nH]c3ccccc23)nc2cc(-c3c[nH]c4ccccc34)nn12`, the growth is 35.9%.

Take `COc1cc(/C=C/C(=O)c2cc(OC)c(OC)c(OC)c2)ccc1OCc1ccccc1`: the growth is -12.4% (active).

For the molecule `COc1cccc(OC)c1-c1nnn(C)c1C(=S)N1CCN(c2ccc([N+](=O)[O-])cc2Cl)CC1`, the growth was 77.5%.

Regarding `CN1CCN(Cc2ccc(NC(=O)c3cncc(C#Cc4cnc5[nH]ncc5c4)c3)cc2C(F)(F)F)CC1`, the growth was 31.2%.

For `COc1cc(/C=C/C(=O)c2ccc(C(F)(F)F)cc2)ccc1Oc1nc(NCCO)nc(N2CCOCC2)n1`, the growth is -16.1% (active).

Regarding `Cc1sc2nc(NCc3ccccc3Cl)[nH]c(=O)c2c1C`, the growth is 82.8%.

For the molecule `CN1CCc2c(sc3ncnc(N/N=C/c4ccc(Cl)c(Cl)c4)c23)C1`, the growth is 41.4%.

In the case of `C=CCn1c(SCC(=O)c2ccc(Br)cc2)nnc1-c1c[nH]c2ccccc12`, the growth was 98.8%.

In the case of `CCN1C(=S)N(c2ccccc2)C2NC(=O)N(/N=C/C=C/c3ccccc3OC)C21` (stereo not given), the growth is 92.6%.

In the case of `CCCC(=O)NC(c1ccc(N(CC)CC)cc1)c1cc(C)c2cccnc2c1O` (stereo not given), the growth is 22.6%.

Take `COc1ccc(CNS(=O)(=O)/N=C2\NC(=O)NC2=C(Cl)Cl)cc1`: the growth was 15.3%.

In the case of `CNC(=O)c1cc(-c2ccc(NC(=O)Nc3ccc(N4CCOCC4)c(C(F)(F)F)c3)cc2)nc2cccnc12`, the growth is 9.25% (active).

`CC(=O)Oc1ccccc1C(=O)Nc1ccc(C(=O)/C=C/c2ccncc2)cc1`: the growth was -25.8% (active).

Regarding `N/C(=N\c1nc2c(Cl)cc(Cl)cc2s1)C(Cl)(Cl)Cl`, the growth was 15.4%.

As to `COC(=O)C(Cc1ccccc1)NS(=O)(=O)/N=C1\NC(=O)NC1=C(Cl)Cl` (stereo not given), the growth is 4.3% (active).

Take `c1ccc2c(NCCCN3CCOCC3)c3oc4ccccc4c3nc2c1`: the growth was -14.4% (active).

Source of the values: PubChem BioAssay (NCI).
